Shown are actives, neighbours in structure and some others; about 1% of the full set was active somewhere.
TexasRed fluor = Texas Red fluorescence interference in TRb-SRC2 counter-screen. TRb/SRC2 Texas Red total fluorescence interference. Potency, µM (series often up to 106 µM), inactives show at the top dose fluorescence change, negative = quenching. actives 0.29% (n = 280,000); active means well fitted curve in either direction with a large enough effect; inconclusive means small, poorly fitted or top-dose-only effect; further: potency means the concentration at half of the fitted maximal effect; on the % scale 0 is the no-effect control and ±100 the full control effect
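Human TRb ligand-binding domain at 0.6 uM with 20 nM Texas Red SRC2 peptide in Tris buffer containing 1 uM T3 and 5% DMSO, incubated with compound 5 h at ambient temperature. Total fluorescence (555/632 nm) calculated as parallel + 2 × perpendicular.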
NPSR antag = neuropeptide S receptor (human) antagonism, cAMP; actives 1% (n = 220,000); Potency, µM (top dose mostly 38.3 µM), without a hit: at the top dose activity change, negative = inhibition, most hits filed as inhibitors; CHO-NPSR cells, cAMP TR-FRET, antagonist mode; further: potency means the concentration at half of the fitted maximal effect; on the % scale 0 is the no-effect control and ±100 the full control effect; nearly all actives have a fitted effect of over 50% in size
Coupling enz = counter-screen for Giardia aldolase inhibitors: coupling enzyme system; activity change, negative = inhibition, % at 58.2 µM, hits read low; coupling enzyme system counterscreen, AmpLite Red fluorescence; actives 0.67% (n = 290,000); in the data active means activity change below about -30%; further: on the % scale 0 is the no-effect control and ±100 the full control effect
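Fluorescence at 525 nm excitation and 598 nm emission measured inhibition of the coupled detection system without aldolase. Compounds (at 57.5 uM final) were preincubated 10 min at room temperature with coupling enzyme reagent before a 20 min substrate/AmpLite Red step.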
TRb-SRC2 inh = TRbeta-SRC2 interaction inhibition. Potency, µM (top dose mostly 106 µM), inactives show at the top dose activity change, negative = inhibition, hits mostly inhibitors. actives 0.065% (n = 280,000). AID 1469. TRbeta-SRC2 peptide binding, fluorescence polarization; receptor liganded with 1 µM T3. P10828;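 further: potency means the concentration at half of the fitted maximal effect; plate controls were bound peptide for no effect and peptide without receptor for full effect; nearly all actives have a fitted effect of over 50% in size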
Target sequence (P10828 whole entry, looked up): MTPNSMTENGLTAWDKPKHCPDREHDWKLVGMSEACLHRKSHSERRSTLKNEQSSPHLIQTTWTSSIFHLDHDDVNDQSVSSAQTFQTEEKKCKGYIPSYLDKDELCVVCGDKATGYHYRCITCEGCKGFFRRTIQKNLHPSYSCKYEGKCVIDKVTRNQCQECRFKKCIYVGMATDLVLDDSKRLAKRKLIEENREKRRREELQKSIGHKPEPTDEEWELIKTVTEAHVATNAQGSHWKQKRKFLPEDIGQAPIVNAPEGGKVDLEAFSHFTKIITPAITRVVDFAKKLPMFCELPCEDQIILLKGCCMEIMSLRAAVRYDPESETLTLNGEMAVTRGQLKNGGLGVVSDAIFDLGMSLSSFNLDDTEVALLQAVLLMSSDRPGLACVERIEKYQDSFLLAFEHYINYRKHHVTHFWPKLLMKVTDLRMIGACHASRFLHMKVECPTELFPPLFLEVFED
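Human TRb ligand-binding domain (0.6 uM) is mixed with 20 nM Texas Red SRC2 peptide and 1 uM T3; after compound addition and 5 hr at ambient temperature, polarization is measured and normalized to unbound and bound controls.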
TCR act = T cell receptor activation; primary human leukocytes, anti-CD3, IL-2 HTRF, 48 h; Potency, µM (series often up to 9.22 µM), inactives show top-dose activation of IL-2 secretion, hits mostly activators; 330,000 tested, under 10 active; further: % of control where 0% means no effect
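IL-2 produced over 48 hr by a-CD3 bead-stimulated primary human leukocytes exposed to compounds was detected with a homogeneous time-resolved FRET immunoassay, 665nm acceptor signal after 320nm excitation.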
TSHR antag = antagonists of human thyroid stimulating hormone receptor; actives 0.2% (n = 330,000); activity change, negative = inhibition, % at 11.5 µM; TSHR-expressing cells, TSH-stimulated cAMP HTRF, 2 h; stronger effect = lower value;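 active means activity change below a set negative limit, meaning inhibition stronger than a set level, cut at about -70% in these data; inconclusive means activity change between two set negative limits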; further: on the % scale 0 is the no-effect control and ±100 the full control effect
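Competitive HTRF cAMP read-out (cryptate anti-cAMP antibody, cAMP-d2; 30 min, room temperature) in freshly harvested TSHR cells. Compounds added before TSH at EC80 (4nM final), followed by 2 hours' incubation at 37 deg C.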
Active calls of the source: *; [ ] = another dose, or the depositor's remark. Unless noted, the call rests on the fitted dose curve; in most records, active means well fitted curve in the direction sought with a large enough effect; inconclusive means small, poorly fitted or top-dose-only effect, or another doubt; inactive means no such curve, though single readings can be large; an effect the other way counts as inactive or inconclusive.

`CN(C)c1oc(-c2ccccc2[N+](=O)[O-])nc1C#N` gave TexasRed fluor -2.7%, NPSR antag -7.9%, Coupling enz -30.2*, TRb-SRC2 inh -3.1%, TCR act -3.4% and TSHR antag -4.1.
`O=C(CCCCCn1c(=S)[nH]c2ccc(N3CCOCC3)cc2c1=O)NCc1ccc2c(c1)OCO2` gave TexasRed fluor -0.4%, NPSR antag -58.6%, Coupling enz -0.8, TRb-SRC2 inh 6.6% and TSHR antag -1.6.
For O=C(c1ccccc1)c1c[nH]cc1-c1ccccc1 the results were TexasRed fluor -7.6%, NPSR antag 4.8%[46.1 µM], Coupling enz 1.8, TRb-SRC2 inh -9.1%, TCR act -1.5%[46.1 µM] and TSHR antag -16.3.
`Cn1nnnc1SCC1=C(C(=O)O)N2C(=O)C(NC(=O)C3CC3c3ccccc3)C2SC1` (configuration not stated) gave TexasRed fluor 0.0%, NPSR antag 9.2%, Coupling enz 2.0, TRb-SRC2 inh -11.6%, TCR act 10.3% and TSHR antag -104.9*.
COc1cc(/C=N/Nc2nc(Nc3ccccc3)nc(-n3nc(C)cc3C)n2)cc(OC)c1OC was read as TexasRed fluor -1.3%, NPSR antag -24.2%, Coupling enz 1.0, TRb-SRC2 inh 11.2%, TCR act -7.7% and TSHR antag -21.6.
`Cc1ccc(C)n1-c1c(C(=O)NCCCN2CCN(c3ccc(F)cc3)CC2)sc2ncccc12` gave TexasRed fluor -3.6% and TRb-SRC2 inh 6.7%.
`Cc1ccc(-c2nnc(SCC(=O)NC3CCCC3)n2C)cc1` gave Coupling enz 1.5, TCR act 1.1% and TSHR antag -93.8*.
Cc1[nH][nH]c(=O)c1C(c1ccc(-c2ccc(Cl)cc2Cl)o1)c1c(C)[nH][nH]c1=O was read as TexasRed fluor -8.4%, NPSR antag -4.3%[46.1 µM], Coupling enz -57.9*, TRb-SRC2 inh inconclusive and TSHR antag 3.7.
`CCc1ccccc1NC(=O)C(=O)c1cc(C)n(-c2ccccc2F)c1C` gave TexasRed fluor -1.6% and TRb-SRC2 inh -10.3%.
`CC1(C)Cc2ccccc2C2=NNC(=O)C2=N1` gave TexasRed fluor -1.4%, NPSR antag -21.5%, Coupling enz -56.8*, TRb-SRC2 inh -13.5% and TSHR antag 0.8.
`Cc1cccc(N2CCN(S(=O)(=O)c3ccc4c(c3)CC(C)N4C(=O)C3CC3)CC2)c1C` (configuration not stated) gave Coupling enz -1.1, TCR act -3.2% and TSHR antag -1.0.
For Cc1ccc(-c2cn3c(n2)sc2cc(C(=O)NCc4cccs4)ccc23)cc1 the results were TexasRed fluor 3.16µM*[quencher] and TRb-SRC2 inh -15.0%.
`Cc1ccc(S(=O)(=O)NCCc2nnc3ccc(SCc4ccccc4F)nn23)cc1` gave TexasRed fluor 1.3% and TRb-SRC2 inh -8.3%.
`COC(=O)c1ccc(-c2ccc(C(c3c(C)[nH][nH]c3=O)c3c(C)[nH][nH]c3=O)o2)cc1` gave TexasRed fluor -5.0%, NPSR antag 9.0%, Coupling enz -44.5*, TRb-SRC2 inh -23.6%, TCR act 0.5% and TSHR antag 9.3.
For Cc1cc(O)c(C(C)C)cc1N=Cc1ccccc1O the results were TexasRed fluor -24.6%, NPSR antag 34.6%, Coupling enz -50.6*, TRb-SRC2 inh inconclusive, TCR act 5.9% and TSHR antag -7.2.
Screening C=C1C(=O)C=C2CN(C(=O)c3ccccc3)[C@@](Cc3ccc(F)cc3)(C(=O)OC)[C@@H]12 returned TexasRed fluor 1.4%, NPSR antag 1.58µM*, Coupling enz -1.3, TRb-SRC2 inh -8.3%, TCR act 1.8% and TSHR antag -17.7.
Screening CC1N(C)c2cccc3cccc(c23)N1C returned TexasRed fluor 0.0%, NPSR antag -17.3%[46.1 µM], Coupling enz -29.6, TRb-SRC2 inh 5.5%, TCR act -0.5%[46.1 µM] and TSHR antag -3.9.
Screening CSc1nsc(/C=C/Nc2ccc(O)cc2C)c1C#N returned TexasRed fluor 50.1µM*[fluorescent], NPSR antag -25.5%, Coupling enz -32.9*, TRb-SRC2 inh 44.7µM*, TCR act 1.9% and TSHR antag -3.4.
Screening COc1cccc(-n2c(SCc3ccccc3C)nc3c([nH]c4ccccc43)c2=O)c1 returned TexasRed fluor -0.4% and TRb-SRC2 inh 5.2%.
Screening CCCCn1c(=S)[nH]c2ccc(N3CCOCC3)cc2c1=O returned TexasRed fluor -1.5%, NPSR antag -33.0%, Coupling enz -0.1, TRb-SRC2 inh 3.4% and TSHR antag -11.8.
Screening CCOc1ccc(-c2cn3c(n2)sc2cc(C(=O)NCCC4=CCCCC4)ccc23)cc1 returned TexasRed fluor 2µM*[quencher] and TRb-SRC2 inh -10.7%.
COc1cc(NCc2ccc3nc(N)nc(N)c3c2C)cc(OC)c1OC was read as TexasRed fluor -17.6%, Coupling enz -45.9* and TRb-SRC2 inh -2.8%.
`Cc1ccc(C(=O)Nc2onc3c2CCCC3)cc1` gave TexasRed fluor inconclusive and TRb-SRC2 inh -0.3%.
CN(C1=C(NC(=O)c2ccccc2)C(=O)c2ccccc2C1=O)C1CCS(=O)(=O)C1 (configuration not stated) was read as TexasRed fluor 0.4%, NPSR antag inconclusive, Coupling enz -61.7*, TRb-SRC2 inh 1.8%, TCR act 7.5%[46.1 µM] and TSHR antag 19.3.
Screening O=S(=O)(O)c1cc(O)c2c(N=Nc3ccc(Nc4ccccc4)c4c(S(=O)(=O)O)cccc34)cc(S(=O)(=O)O)cc2c1 returned TexasRed fluor 20µM*[quencher] and TRb-SRC2 inh 15.2%.
CCc1ccc(NC(=O)c2sc3nc(C)c(Cl)c(C)c3c2NC(=O)c2ccccc2OC)cc1 was read as TexasRed fluor 10µM*[quencher] and TRb-SRC2 inh -9.2%.
Cc1cccc(-c2noc(-c3ccccc3OCC(=O)Nc3ccccc3[N+](=O)[O-])n2)c1 was read as TexasRed fluor -1.6% and TRb-SRC2 inh -3.7%.
Screening COc1ccc(/C=N/Nc2nncn2N)cc1Br returned Coupling enz -15.0, TCR act 3.4% and TSHR antag 12.7.

Source: PubChem BioAssay
